# Assay results taken from paper PMC4336329 (PLoS ONE, 2015).
# The campaign covered roughly 310,000 compounds. About 14,000 (4.5%) showed an effect of 50% or more. The effect is printed as a negative number. What follows is part of a selection rich in strong results, with near analogues and random picks from the rest.
# Molecular target: human ether-à-go-go-related gene (hERG) potassium channel (human, UniProt Q12809)
# Assay: primary screen, population patch clamp on CHO cells stably expressing hERG; higher = less effect of the substance
# 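Note: peak tail current of the secondary pulse compared with the same well before compound.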
# human ether-à-go-go-related gene (hERG) potassium channel, sequence (Q12809 whole entry, looked up): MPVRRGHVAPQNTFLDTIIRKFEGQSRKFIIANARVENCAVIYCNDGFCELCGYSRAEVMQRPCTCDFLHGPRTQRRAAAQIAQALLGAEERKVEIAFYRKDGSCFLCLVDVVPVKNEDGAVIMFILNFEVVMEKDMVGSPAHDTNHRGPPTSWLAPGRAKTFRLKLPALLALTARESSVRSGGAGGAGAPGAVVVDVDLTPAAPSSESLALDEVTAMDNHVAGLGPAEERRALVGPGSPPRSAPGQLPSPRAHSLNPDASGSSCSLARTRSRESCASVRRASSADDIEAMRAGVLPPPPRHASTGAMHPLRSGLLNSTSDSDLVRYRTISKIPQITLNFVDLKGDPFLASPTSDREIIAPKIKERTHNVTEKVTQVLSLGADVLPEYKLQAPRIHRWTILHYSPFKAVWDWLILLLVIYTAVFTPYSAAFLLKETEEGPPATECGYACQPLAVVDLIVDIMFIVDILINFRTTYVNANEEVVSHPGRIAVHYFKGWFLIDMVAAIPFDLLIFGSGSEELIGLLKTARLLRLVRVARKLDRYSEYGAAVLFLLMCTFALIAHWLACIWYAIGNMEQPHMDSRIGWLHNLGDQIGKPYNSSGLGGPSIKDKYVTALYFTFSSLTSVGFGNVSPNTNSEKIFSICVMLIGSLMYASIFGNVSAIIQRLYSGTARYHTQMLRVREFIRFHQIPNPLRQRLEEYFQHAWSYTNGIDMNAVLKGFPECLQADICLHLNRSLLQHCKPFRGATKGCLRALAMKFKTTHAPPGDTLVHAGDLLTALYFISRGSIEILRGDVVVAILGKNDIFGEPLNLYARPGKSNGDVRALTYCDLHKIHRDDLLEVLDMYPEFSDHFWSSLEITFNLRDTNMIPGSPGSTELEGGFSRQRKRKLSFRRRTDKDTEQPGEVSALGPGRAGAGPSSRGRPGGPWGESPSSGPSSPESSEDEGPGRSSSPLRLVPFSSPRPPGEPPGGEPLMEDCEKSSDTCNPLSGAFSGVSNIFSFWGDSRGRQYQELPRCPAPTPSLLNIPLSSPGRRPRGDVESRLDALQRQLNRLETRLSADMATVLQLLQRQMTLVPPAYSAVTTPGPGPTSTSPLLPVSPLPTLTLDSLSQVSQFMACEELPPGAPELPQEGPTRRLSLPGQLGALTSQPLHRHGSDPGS
row,Compound,"hERG current change (%, negative = inhibition) at 10uM [%]"
1,CCCCC1(C(=O)OCC)NC(c2ccc(O)cc2)C2C(=O)N(c3ccccc3)C(=O)C21 (stereo not drawn),-3.73
2,Cc1cc(=O)oc2cc(Oc3ccc(C(N)=O)cc3[N+](=O)[O-])ccc12,-20.7
3,CCOC(=O)Cc1csc(NC(=O)Cc2ccc([N+](=O)[O-])cc2)n1,-64.9
4,Cc1ccc(/C=C(\NC(=O)c2ccccc2)C(=O)NCC2CCCO2)o1 (stereo not drawn),-5.4
5,O=C(Nc1ccc(N2CCOCC2)cc1)c1cc2ccccc2o1,4.38
6,CCOC(=O)c1cnc2ccc(C(=O)OC)cc2c1Nc1ccc(C(=O)O)cc1.Cl,5.66
7,CCOC(=O)c1cnc(SCC(=O)Nc2ccccc2C(=O)OC)nc1N,-13.1
8,COc1ccc(Cl)cc1NC(=O)CN1CCCC1.Cl,5.1
9,COc1ccc(-c2nc(CS(=O)CC(=O)NC3CCC(C)CC3)c(C)o2)cc1OC (stereo not drawn),-34.6
10,COc1ccc([N+](=O)[O-])cc1NC1CCN(C(=O)c2cccs2)CC1,-85.7
11,Cc1ccc(C(=O)NNC(=O)Cn2nnc3ccccc32)cc1,13.3
12,O=C(O)CC(NC(=O)COc1ccccc1)c1cccc([N+](=O)[O-])c1 (stereo not drawn),18.8
13,COC(=O)/C=C1\SC(=NC(=O)c2cccc(Cl)c2)NC1=O,-79.5
14,O=C(Nc1cccc(C(F)(F)F)c1)c1cccnc1N1CCCC1,13.2
15,COCC1CCN(C(=O)c2cc(COc3cncc(Cl)c3)on2)C1 (stereo not drawn),5.09
16,O=C(N/N=C/c1ccsc1)c1ccc2ccccc2n1,-2.2
17,Cc1ccccc1CC1(CO)CCCN(C(=O)Cc2c(F)ccc(F)c2F)C1 (stereo not drawn),-0.736
18,Cc1ccc(C(=O)N/C(=C\c2ccc(-c3cccc([N+](=O)[O-])c3)o2)C(=O)NCCCN(C)C)cc1,-67.6
19,CC(=O)c1ccc(N2CCN(C(=O)Nc3ccc(C)cc3)CC2)cc1,-4.03
20,Cc1cc(N/N=C\c2ccccc2)nc(-c2ccccc2O)n1,4.95

row,Compound,"hERG current change (%, negative = inhibition) at 10uM [%]"
1,CCOC(=O)c1c(C)n(-c2ccccc2)c2ccc(O)c(CN(C)C)c12.Cl,-30.7
2,Cc1ccc(S(=O)(=O)N2CCOC2CNC(=O)C(=O)NCCN2CCOCC2)cc1 (stereo not drawn),10.6
3,O=c1[nH]cc(S(=O)(=O)N2CCOCC2)c(=O)[nH]1,-7.17
4,CC1CC(C)CN(CCCOc2ccccc2[N+](=O)[O-])C1.O=C(O)C(=O)O (stereo not drawn),-35.5
5,CCOC(=O)C1CCN(C(=O)C2CCN(S(=O)(=O)c3cc(Cl)ccc3Cl)CC2)CC1,-30.1
6,CCn1cc(/C=C(\NC(=O)c2cc(OC)c(OC)c(OC)c2)C(=O)NCCN2CCOCC2)c2ccccc21,10.8
7,O=C(CN1CCCCC1)N1N=C(c2cccs2)CC1c1cccs1 (stereo not drawn),-58.7
8,CCOc1ccccc1CN1CCN(S(=O)(=O)CC)CC1.O=C(O)C(=O)O,10.7
9,CC(=O)N1CCN(c2ccc(NC(=O)c3ccc(N4CCCC4)c([N+](=O)[O-])c3)cc2Cl)CC1,-12.4
10,Cc1ccc(-n2c(C)cc(/C=C3/C(=O)NC(=O)N(C)C3=O)c2C)cc1,15.2
11,O=C(N/C(=C\c1ccccc1)C(=O)N1CCOCC1)c1ccco1,17.1
12,COc1ccc(C(=O)NC(=S)N2CCN(c3ccccc3OC)CC2)cc1,-21.6
13,CCOc1ccc(OCC)c(S(=O)(=O)N2CCC(C)CC2)c1,-29.4
14,O=C(CN1C(=O)C2CCCCC2C1=O)N1CCN(c2ccc(F)cc2)CC1 (stereo not drawn),-12.2
15,O=C(Nc1ccc(Cl)cc1Cl)N1CCN(c2ncccn2)CC1,-21.1
16,CCCN1C2=NCCN2c2ccccc21.Cl,-9.75
17,CCOc1ccc(NC(=O)CCC(=O)OC)cc1,-1.95
18,COc1cc(C(=O)N2CCN(C/C=C/c3ccccc3)CC2)cc(OC)c1C,-30.2
19,Cc1occc1-c1nnc(SCC(=O)c2ccc(Cl)cc2)n1CC1CCCO1 (stereo not drawn),-65.1
20,COC(=O)CCC(=O)NC1CC(C)(C)Cc2c1cnn2-c1ccc(F)cc1 (stereo not drawn),4.42

row,Compound,"hERG current change (%, negative = inhibition) at 10uM [%]"
1,COc1ccc(CCC(C)N(C)Cc2ccccc2)cc1 (stereo not drawn),-34.8
2,Cc1ccc(SCC(=O)NCc2ccco2)cc1,3.39
3,CCn1cc(C(=O)NCCCN2CCCCCC2)c(=O)c2cc(S(=O)(=O)N3CCc4ccccc4C3)ccc21,-77.7
4,C#CCOCCOCCOCCNc1nc(N2CCN(C(=O)[C@H](CCCCN)n3cc([C@@H](N)CC(C)C)nn3)CC2)nc(N2CCN(C(=O)[C@H](CCCCN)n3cc([C@@H](N)CC(C)C)nn3)CC2)n1.Cl,4.98
5,O=C(N/N=C/c1cccs1)c1ccco1,11.8
6,CCOc1ccc(C)cc1S(=O)(=O)Nc1ccc(Cl)cn1,-3.98
7,COCCNC(=O)c1cccc(OC2CCN(Cc3ccc(F)cc3OC)CC2)c1,-23.1
8,O=C(c1ccc2c(c1)OCO2)C1CCCN(Cc2cn[nH]c2-c2cccc(F)c2)C1 (stereo not drawn),-78.1
9,O=C(Cn1nc2sc3ccccc3n2c(=O)c1=O)c1cccs1,7.63
10,CCCCCNC(=O)C(C)Sc1ccc(Cl)cc1 (stereo not drawn),10.9
11,CC(OC(=O)CCc1nc2ccccc2[nH]c1=O)c1ccccc1 (stereo not drawn),-5.1
12,Cn1c(N2CCN(C(=O)Nc3ccc(C(F)(F)F)cc3)CC2)nc2ccccc21,-41.3
13,CC1CC(NS(=O)(=O)c2cc3c4c(c2)CCN4C(=O)CC3)CC(C)(C)C1 (stereo not drawn),-63.1
14,Cc1oc(-c2cccs2)nc1CN1CC[C@@](O)(c2ccccc2)[C@H]2CCCC[C@@H]21,11.8
15,COC(=O)CCC(=O)NNC(=O)CCC(=O)Nc1cccc(Cl)c1C,6.61
16,CC(C)=CCCC(C)CN1CCC(n2nccc2NC(=O)C2CCCC2)CC1 (stereo not drawn),-70.8
17,COc1ccc(/C=N/Nc2cc(N(C)C)nc(N(C)C)n2)cc1,-28.5
18,C=CCn1c(=O)c(C(=O)NCCN(CC)CC)c(O)c2ccccc21.Cl,-19.2
19,COc1cccc(CNC(=O)CCC2CCCN(C(=O)c3ccoc3C)C2)c1 (stereo not drawn),5.6
20,COc1ccc(NC(=O)C2CCC(=O)N2S(=O)(=O)c2ccc(C)cc2)c(OC)c1 (stereo not drawn),-11
